The source of these data is PubChem BioAssay AID686935 (National Center for Advancing Translational Sciences (NCATS), 2013).

Records with an inconclusive call do not appear. A number with no mark means an inactive call. The call rests on the fitted dose curve; in most records, active means well fitted curve in the direction sought with a large enough effect; inconclusive means small, poorly fitted or top-dose-only effect, or another doubt; inactive means no such curve, though single readings can be large or run the other way.

The nature of the assay: qHTS Assay for Lipid Storage Modulators: CytotoxicityAssay against Probe and Analogs. The note with it: 3T3-L1 adipocytes cytotoxicity, imaging cell count; series mostly up to 20 µM; activity change, negative = cytotoxicity: at the top concentration. The source says:
Storing lipids as a reservoir for energy or the anabolism of elementary metabolites is a common feature of probably all cells and is conserved from bacteria to humans. The universal cellular lipid storage organelle is the so-called lipid storage droplet (LD). Although ubiquitous, LDs share a simple structure composed of a hydrophobic core that harbors the storage lipids, which is shielded by a droplet-specific phospholipid monolayer to which proteins are attached. The current model of LD biogenesis involves an incorporation of the lipid core into the membrane leaflets of the endoplasmic reticulum (ER) followed by a subsequent budding-like maturation of a LD, which ultimately pinches off. Once released, LD volume can increase by localized lipogenesis or fusion of existing droplets. Storage lipids are re-mobilized enzymatically by lipase activity. Lipase regulation in the adipocyte is heavily studied and involves multiple components including catecholamine signaling, the LD-associated proteins Perilipin and comparative gene identification-58 (CGI-58) and at least two lipases named hormone sensitive lipase (HSL) and adipocyte triglyceride lipase (ATGL). LD regulation outside of the adipocyte is poorly understood and only few components are known. However, there is an urgent need to learn more about ectopic fat depots as mislocalized storage of lipids, for example in the liver or muscle, is an eminent health problem associated with insulin resistance or the metabolic syndrome. We developed a laser-scanning cytometer assay to enable 1,536-well screening and combined the results of the small molecules screen with an RNAi database based on lipid storage. In this assay we tested analogs of the probe in a cytotoxicity assay. NIH Molecular Libraries Probe Production Centers Network [MLPCN] NIH Chemical Genomics Center [NCGC] MLPCN Grant: MH085686 Assay Submitter (PI): Mathias Beller, Max-Planck-Institut fur Biophysikalische Chemie
3T3-L1 cells were obtained from ATCC (CL-173). Pre-adipocyte medium (PM-1),differentiation medium (DM-2) and after adipocyte medium (AM-1) were purchased from Zen-Bio (# PM-1-L1, DM-2-L1, AM-1-L1). […] of PM-1containing 3,000 cells was dispensed into each well of a 96-well plate (Corning, #3340), and the assay plates were incubated at 37 °C, 95% humidity and 5% CO2 for 3-5 days. The differentiation of pre-adipocyte to adipocyte was induced by removing the pre-adipocyte medium and replacing with […] of differentiation medium. […] of compounds at different concentrations dissolved in differentiation medium were added to the assay plates, along with medium exchange for differentiation to test their effects on adipocyte differentiation. The final DMSO concentration was 0.5%. Triacsin C (Sigma-Aldrich T-4540), an inhibitor of long-chain fatty acyl CoA synthetase that blocks synthesis of triglycerides, was used as a positive control for lipid under-storage. After 3 days, differentiation medium was replaced with 200ul of adipocyte maintenance medium and assay plates were incubated for 4 days. Cells were then fixed using4% of paraformaldehyde in PBS for 30 minutes at room temperature, washed 3 times with PBS buffer. Finally, the cells were stained using […] of PBS containing BODIPY lipid dye 493/530 (1:2000 -, Life Technologies, # D-3922), Hoechst 33342 (1:1000, Life Technologies, #H3570) and CellMask deep red dye (1:10,000 , Life Technologies, #H32721). Images were acquired using InCell 2000 (GE), number of cells, number of lipids, size of lipids and cells were analysis using GE Investigator software.
A general note: qHTS replaces the single test concentration by a dilution series.
In the case of `CCOc1ccc(CCNC(=O)c2cc3ncccc3n2Cc2cccc(C)n2)cc1OCC`, the “activity change, negative = cytotoxicity” value is -10.5%.
Then `CCOc1ccc(CCNC(=O)c2cc3sccc3n2CCN(C)C)cc1OCC`, with -2.7%; and `CCOC(=O)C1CCN(C(=O)C2(NC(=O)Nc3ccccc3Cl)CCCC2)CC1`, with -14.5%.
Consider `CCOc1ccc(CCNC(=O)c2cc3ccccc3n2CCN2CCOCC2)cc1OCC`, for which the “activity change, negative = cytotoxicity” value is 6.45%.
Consider `CCOc1ccc(CCNC(=O)c2cc3cccnc3n2Cc2cccc(C)n2)cc1OCC`, for which the “activity change, negative = cytotoxicity” value was -0.901%.
The result for `CCOc1ccc(CCNC(=O)c2cc3ccccc3n2Cc2cccc(C)n2)cc1OCC` reads -10.5%.
Then `CCOc1ccc(CCNC(=O)c2cc3ccccc3n2Cc2ccccn2)cc1OCC`, with 0.909%.
For the molecule `CCOc1ccc(CCNC(=O)c2cc3sccc3n2Cc2ccc(F)cc2F)cc1OCC`, the “activity change, negative = cytotoxicity” value was 10%.
